Measured values published in PubChem BioAssay (NCATS).
Inconclusive results are not listed. Where a call stands in place of a potency, no number is given. Calls of active or inactive are those of the source. Calls come from the whole dose curve; as a rule, active = well fitted inhibition curve with a large enough effect; inconclusive = small, poorly fitted or top-dose-only effect; inactive = flat fitted curve, though single readings scatter.

Experiments:
Assay in all cases: qHTS profiling for inhibitors of Plasmodium falciparum proliferation (AID 504749); note: nearly all actives have a fitted effect of over 60% in size
ATS189 = conditions: P. falciparum in erythrocytes, SYBR Green DNA, 72 h; series mostly up to 12.8 µM
How it was run: (§1)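 Fluorescence of SYBR Green-bound parasite DNA, read at 485/535 nm, served as the growth measure. Infected erythrocytes were cultured with compound 72 h; artemisinin (0.29 uM) and DMSO wells defined the normalization range.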

CP185 = conditions: P. falciparum in erythrocytes, SYBR Green DNA, 72 h; series mostly up to 12.8 µM
How it was run: as §1

CP192 = conditions: P. falciparum in erythrocytes, SYBR Green DNA, 72 h; series mostly up to 28.7 µM
How it was run: as §1

CP194 = conditions: P. falciparum in erythrocytes, SYBR Green DNA, 72 h; series mostly up to 12.8 µM
How it was run: as §1

CP201 = conditions: P. falciparum in erythrocytes, SYBR Green DNA, 72 h; series mostly up to 12.8 µM
How it was run: as §1

CP215 = conditions: P. falciparum in erythrocytes, SYBR Green DNA, 72 h; series mostly up to 28.7 µM
How it was run: as §1

CP217 = conditions: P. falciparum in erythrocytes, SYBR Green DNA, 72 h; series mostly up to 12.8 µM
How it was run: as §1

CP237 = conditions: P. falciparum in erythrocytes, SYBR Green DNA, 72 h; series mostly up to 12.8 µM
How it was run: as §1

CP238 = conditions: P. falciparum in erythrocytes, SYBR Green DNA, 72 h; series mostly up to 12.8 µM
How it was run: as §1

CP256 = conditions: P. falciparum in erythrocytes, SYBR Green DNA, 72 h; series mostly up to 12.8 µM
How it was run: as §1

CP262 = conditions: P. falciparum in erythrocytes, SYBR Green DNA, 72 h; series mostly up to 12.8 µM
How it was run: as §1

CP269 = conditions: P. falciparum in erythrocytes, SYBR Green DNA, 72 h; series mostly up to 12.8 µM
How it was run: as §1

CP305 = conditions: P. falciparum in erythrocytes, SYBR Green DNA, 72 h; series mostly up to 12.8 µM
How it was run: as §1

CP329 = conditions: P. falciparum in erythrocytes, SYBR Green DNA, 72 h; series mostly up to 12.8 µM
How it was run: as §1

DIV30 = conditions: P. falciparum in erythrocytes, SYBR Green DNA, 72 h; series mostly up to 12.8 µM
How it was run: as §1

JCK = conditions: P. falciparum in erythrocytes, SYBR Green DNA, 72 h; series mostly up to 12.8 µM
How it was run: as §1

P94_40 = conditions: P. falciparum in erythrocytes, SYBR Green DNA, 72 h; series mostly up to 12.8 µM
How it was run: as §1

PC26 = conditions: P. falciparum in erythrocytes, SYBR Green DNA, 72 h; series mostly up to 12.8 µM
How it was run: as §1

SC27B = conditions: P. falciparum in erythrocytes, SYBR Green DNA, 72 h; series mostly up to 12.8 µM
How it was run: as §1

TAB113 = conditions: P. falciparum in erythrocytes, SYBR Green DNA, 72 h; series mostly up to 12.8 µM
How it was run: as §1
Potency is the fitted concentration of half-maximal effect.

SMILES	Potency (ATS189)	Potency (CP185)	Potency (CP192)	Potency (CP194)	Potency (CP201)	Potency (CP215)	Potency (CP217)	Potency (CP237)	Potency (CP238)	Potency (CP256)	Potency (CP262)	Potency (CP269)	Potency (CP305)	Potency (CP329)	Potency (DIV30)	Potency (JCK)	Potency (P94_40)	Potency (PC26)	Potency (SC27B)	Potency (TAB113)
CN1CCCC[C@@H]1CCN1c2ccccc2Sc2ccc(S(C)=O)cc21 (some centres undefined)	inactive	inactive	inactive	inactive	inactive	inactive	inactive	inactive	inactive	inactive	inactive	inactive	inactive	inactive	inactive	inactive	inactive	inactive	inactive	inactive
CC[C@@]12CCCN3CCc4c(n(c5ccccc45)C(=O)C1)[C@H]32	inactive	inactive	inactive	inactive	inactive	inactive	inactive	inactive	inactive	inactive	inactive	inactive	inactive	inactive	inactive	inactive	inactive	inactive	inactive	inactive
CCCN[C@@H](C)C(=O)Nc1ccccc1C	inactive	inactive	inactive	inactive	inactive	inactive	inactive	inactive	inactive	inactive	inactive	inactive	inactive	inactive	inactive	inactive	inactive	inactive	inactive	inactive
CN(C)[C@@H]1C(=O)C(C(N)=O)=C(O)[C@]2(O)C(=O)C3=C(O)c4c(O)ccc(Cl)c4[C@H](O)[C@H]3C[C@@H]12	inactive	inactive	inactive	inactive	inactive	inactive	inactive	–	inactive	inactive	inactive	inactive	inactive	inactive	inactive	inactive	inactive	inactive	inactive	inactive
N[C@@H](CO)C(=O)NNCc1ccc(O)c(O)c1O	inactive	inactive	inactive	inactive	inactive	inactive	inactive	inactive	inactive	inactive	inactive	inactive	inactive	inactive	inactive	inactive	inactive	inactive	inactive	inactive
CC(C)(C)NC[C@H](O)c1cc(O)cc(O)c1	inactive	inactive	inactive	inactive	inactive	inactive	inactive	inactive	inactive	inactive	–	inactive	inactive	inactive	inactive	inactive	inactive	inactive	inactive	inactive
C[C@@H](CCc1ccccc1)NC[C@H](O)c1ccc(O)c(C(N)=O)c1	inactive	inactive	inactive	inactive	inactive	inactive	inactive	inactive	inactive	inactive	inactive	inactive	inactive	inactive	–	inactive	inactive	inactive	inactive	inactive
C[C@@H]1c2cccc(O)c2C(O)=C2C(=O)[C@@]3(O)C(O)=C(C(N)=O)C(=O)[C@@H](N(C)C)[C@@H]3[C@@H](O)[C@@H]21	–	–	inactive	–	inactive	inactive	inactive	–	–	–	inactive	–	–	inactive	–	inactive	–	–	–	–
CO/N=C(\C(=O)N[C@@H]1C(=O)N2C(C(=O)O)=C(COC(C)=O)CS[C@@H]12)c1csc(N)n1	inactive	inactive	inactive	inactive	inactive	inactive	inactive	inactive	inactive	inactive	inactive	inactive	inactive	inactive	inactive	inactive	inactive	inactive	inactive	inactive
CCn1cc(C(=O)O)c(=O)c2cc(F)c(N3CCN[C@@H](C)C3)c(F)c21	inactive	inactive	inactive	inactive	inactive	inactive	inactive	inactive	inactive	inactive	inactive	inactive	–	inactive	inactive	–	inactive	inactive	inactive	–
NC(=O)c1cc[n+](CC2=C(C(=O)O)N3C(=O)[C@@H](NC(=O)[C@H](c4ccccc4)S(=O)(=O)[O-])[C@@H]3SC2)cc1	1.58 µM (active)	–	–	–	–	–	–	1.41 µM (active)	3.55 µM (active)	3.55 µM (active)	inactive	1.61 µM (active)	2.56 µM (active)	–	2.28 µM (active)	4.47 µM (active)	1.26 µM (active)	1.81 µM (active)	2.51 µM (active)	1.78 µM (active)
O=C(c1ccccc1)c1ccc2n1CC[C@H]2C(=O)O	inactive	inactive	inactive	inactive	inactive	inactive	inactive	inactive	inactive	inactive	inactive	inactive	inactive	inactive	inactive	inactive	inactive	inactive	inactive	inactive
CCCN(CCC)C(=O)[C@@H](CCC(=O)O)NC(=O)c1ccccc1	inactive	inactive	inactive	inactive	inactive	inactive	inactive	inactive	inactive	inactive	inactive	inactive	inactive	inactive	inactive	inactive	inactive	inactive	inactive	inactive
CC[C@]1(C)CC(=O)NC1=O	inactive	inactive	inactive	inactive	inactive	inactive	inactive	inactive	inactive	inactive	inactive	inactive	inactive	inactive	inactive	inactive	inactive	inactive	inactive	inactive
C[C@@H]1COc2c(N3CCN(C)CC3)c(F)cc3c(=O)c(C(=O)O)cn1c23	inactive	inactive	inactive	inactive	inactive	inactive	inactive	inactive	inactive	inactive	inactive	inactive	inactive	inactive	inactive	inactive	inactive	inactive	inactive	inactive
CC(=O)OCC1=C(C(=O)O)N2C(=O)[C@@H](NC(=O)CSc3ccncc3)[C@@H]2SC1	inactive	inactive	inactive	inactive	inactive	inactive	inactive	inactive	inactive	inactive	inactive	inactive	inactive	inactive	inactive	inactive	inactive	inactive	inactive	inactive
COc1ccccc1OC[C@H](O)COC(N)=O	inactive	inactive	inactive	inactive	inactive	inactive	inactive	inactive	inactive	inactive	inactive	inactive	inactive	inactive	inactive	inactive	inactive	inactive	inactive	inactive
CC1(C)O[C@@H]2C[C@H]3[C@H]4C[C@H](F)C5=CC(=O)C=C[C@@]5(C)[C@@H]4[C@H](O)C[C@]3(C)[C@]2(C(=O)CO)O1	inactive	inactive	inactive	inactive	inactive	inactive	inactive	inactive	inactive	inactive	inactive	inactive	inactive	inactive	inactive	inactive	inactive	inactive	inactive	inactive
